According to PubChem BioAssay:
Activity calls are given as the source filed them.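 The calls were made as follows: active = inhibition above 20% together with a positive visual image hit; inconclusive = visual image hit but inhibition not above 20%; inactive = no visual image hit.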

Experiment: inhibitors of TNFa-induced NFkB p65 translocation, primary screen, imaging, HUVEC, MLSMR starter and 10KST1 sets (AID 438);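 also: compound added about 3h40 before a 20 min TNFalpha stimulation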;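 as to inhibition: signal is the nuclear over cytoplasmic p65 intensity ratio per well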
Settings: HUVEC TNFa-induced p65 nuclear translocation; cell count: measured here: nuclei count (cytotoxicity indicator), at 2.08 µM; inhibition: at 2 µM, stronger effect = higher value, 0% TNFa-plus-vehicle, 100% no-TNFa wells

Compound	inhibition	cell count
Cc1nc2c(-c3ccc(F)cc3)c(C)nn2c(C)c1CCC(=O)NC(C)CCc1ccco1 (stereo not drawn)	0.6% (inactive)	791
CCOC(=O)N1CCC(NC(=O)CSCc2nc(-c3cccc(OC)c3)oc2C)CC1	4.4% (inactive)	292
Cn1c(=O)[nH]c(=O)c2c1nc(NC1CCCCC1)n2CC(=O)NC1CCCCC1	-14.7% (inactive)	751
O=S(=O)(Nc1ccc(Cc2ccncc2)cc1)N1CCCC1	-3.6% (inactive)	848
CCOc1ccc2nc(NC(=O)CSc3nnnn3C3CCCCC3)sc2c1	1.7% (inactive)	401
COc1ccccc1OCCCCNCCO	9.1% (inactive)	493
Cc1cccc(-n2ncc3c(NCCCO)ncnc32)c1	2.3% (inactive)	840
COc1cc(NC(=O)Nc2cccc(Cl)c2)c(OC)cc1NC(=O)CN1CCCCC1	-15.2% (inactive)	709
CCOC(=O)N1CCN(C(=O)c2n[nH]c(=O)c3ccccc23)CC1	-9.4% (inactive)	515
C=CCN1C(=O)C2(C(C#N)=C(N)Oc3n[nH]c(CCC)c32)c2ccccc21 (stereo not drawn)	3.2% (inactive)	389
CCOc1ccc2[nH]c(=O)c(C(c3nnnn3CC3CCCO3)N3CCc4ccccc4C3)cc2c1 (stereo not drawn)	12.9% (inactive)	702
Cn1c(Cc2ccccc2)nnc1SCC(=O)N1CCOCC1	-0.8% (inactive)	492
CC1=C(C(=O)OC2CCCCC2)C(c2ccc(C)o2)C2=C(CC(C)(C)CC2=O)N1 (stereo not drawn)	-2.4% (inactive)	493
O=S(=O)(NC1CCCCC1NS(=O)(=O)c1ccc(F)cc1)c1ccc(F)cc1 (stereo not drawn)	5.3% (inactive)	334
CCOC(=O)c1ccc(NC(=O)Cn2cc3c(n2)CCC(C)C3)cc1 (stereo not drawn)	-3.7% (inactive)	711
O=C(O)C1CC(=O)N(CCOc2ccccc2)C1 (stereo not drawn)	4.7% (inactive)	407
COC(=O)c1ccc(NC(=O)C(C)N2C(=O)c3ccccc3C2=O)cc1 (stereo not drawn)	-1.8% (inactive)	593
COc1ccc(N2CCN(C(=O)COc3ccc4ccccc4c3)CC2)cc1	7.3% (inactive)	737
Cn1cc(CN2CCc3ccccc3C2)c2ccccc21	-12.1% (inactive)	361
COC(=O)c1cn(NC(=O)c2cccnc2)c(=O)c2ccccc12	2.5% (inactive)	364

Compound	inhibition	cell count
Cn1c(C(=O)NCCCN2CCCCCC2)cc2c(=O)n(C)c3ccccc3c21	5.5% (inactive)	653
O=C(Nc1nccs1)c1ccc(COc2ccccc2Br)o1	-14.6% (inactive)	694
CC(C)Cn1c(CN(Cc2ccccc2)Cc2ccccc2)nc2c1c(=O)n(C)c(=O)n2C	-1% (inactive)	567
Cc1ccc(CCNC(=O)CC2Oc3ccc(C)cc3NC2=O)cc1 (stereo not drawn)	5.5% (inactive)	644
COc1cc2c(=O)n(Cc3ccccc3)c(=O)n(CC(=O)NCc3ccco3)c2cc1OC	3.5% (inactive)	358
O=C(Nc1ccc(Cl)cn1)c1cccnc1	-8% (inactive)	340
CCSc1nc2ccccc2n1CC(N)=O	2.1% (inactive)	400
CC1(c2ccc(Cl)cc2)NC(=O)N(CC(=O)NC(=O)NCc2ccco2)C1=O (stereo not drawn)	2.9% (inactive)	482
O=C(Nn1cnnc1)C1Cc2ccccc2CN1S(=O)(=O)c1ccc(F)cc1 (stereo not drawn)	-6.7% (inactive)	326
Cc1cc(NCCN2CCCCC2)n2c(nc3ccccc32)c1C#N	-10.5% (inactive)	624
CCCSc1nnc(-c2ccccc2NC(=O)CC)c(=O)[nH]1	-9.3% (inactive)	632
O=C(NCc1ccco1)c1ccc2c(=O)n(CC3CCCO3)c(=S)[nH]c2c1 (stereo not drawn)	-2.6% (inactive)	318
C[C@@H]1C[C@H](O)c2cc(Cl)ccc2N1	-7.2% (inactive)	404
COc1cccc(NC(=O)COC(=O)c2cccnc2)c1	-1.6% (inactive)	354
NC(=O)CCS(=O)(=O)CCN1CCCCC1	5.7% (inactive)	361
Cn1c(=O)n(CCN2CCOCC2)c(=O)c2c1nc1n2CCN1c1ccccc1	14% (inactive)	362
COC(=O)CSc1nnc(-c2cccs2)n1-c1ccc(Cl)cc1	12.8% (inactive)	347
COc1ccc(NC(=O)C(C)Oc2ccc(/C(C)=N\O)cc2)cc1 (stereo not drawn)	2.7% (inactive)	581
CCOC(=O)c1ccccc1NC(=O)c1cccnc1	5.5% (inactive)	381
